B2AR ag: activates human beta-2 adrenergic receptor causing internalization. response, % (test concentration not listed). Am2.2-beta2AR cells, FAP receptor internalization, flow cytometry. actives 0.43% (n = 340,000). P07550;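 active means response above a set limit, near 3 SD of response in nonfluorescent compounds, cut at about 42% in these data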
Dyrk1A ADPGlo: inhibitors of rat Dyrk1A kinase; inhibition, % at 12.5 µM; AID 504441; actives 0.43% (n = 310,000); ADP-Glo luminescence, NFATc1 peptide; in the data active means inhibition above about 50%;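 further: plate controls were vehicle with enzyme for no effect and no enzyme for full effect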
dFosB activator: activators of mouse delta FosB homodimer; P13346; purified delta FosB, TAMRA-CDK5 oligo fluorescence polarization; percent of positive-control signal above neutral wells; activation, % at 25 µM; actives 0.99% (n = 340,000); AID 493131;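 active means mean activation above about 17%, with every replicate also reaching it, limit read from the data, passing the limit was not always enough; inconclusive means only one of the two conditions met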
Target sequence (P13346 whole entry, looked up): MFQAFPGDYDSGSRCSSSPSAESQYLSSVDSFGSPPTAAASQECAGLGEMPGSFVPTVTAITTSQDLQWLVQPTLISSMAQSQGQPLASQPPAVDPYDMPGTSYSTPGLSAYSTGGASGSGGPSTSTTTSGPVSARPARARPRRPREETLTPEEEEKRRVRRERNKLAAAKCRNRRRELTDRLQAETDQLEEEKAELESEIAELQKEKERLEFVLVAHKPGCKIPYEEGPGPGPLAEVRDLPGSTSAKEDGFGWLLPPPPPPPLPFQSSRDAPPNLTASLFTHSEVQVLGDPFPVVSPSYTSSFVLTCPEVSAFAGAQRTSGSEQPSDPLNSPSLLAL
Bfl-1 A1 inh: inhibitors of the anti-apoptotic protein A1, read as caspase activation. MEF A1-2A-BIM cells, Caspase-Glo 3/7 luminescence, 3 h; percent of clofoctol response, vehicle zero. caspase activation, % (concentration not given with the values). actives 0.066% (n = 330,000). AID 2462;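 active means over half of replicate activation scores above 10%, or exactly half above 10 with the replicate mean above 10; inconclusive means replicate mean below 10 yet half the replicates above 10; inactive means over half of replicates below 10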
Numbers without * were called inactive; u = inconclusive; x = no result given. A selection: hits, their analogues and other compounds. The true share with any hit is near 1.6%.

SMILES	B2AR ag	Dyrk1A ADPGlo	dFosB activator	Bfl-1 A1 inh
O=S(=O)(c1cccs1)N1CCc2ccccc21	-7	10	29*	0
CN(C)S(=O)(=O)c1ccc(C(=O)NNC(=O)C23CC4CC(CC(C4)C2)C3)cc1	2	x	3	1
O=C(c1ccc(Cl)cc1)c1cnc(-c2ccccc2)s1	6	-4	-4	x
Cc1nnc(NC(=O)CSc2nnc3c(n2)[nH]c2ccc(Br)cc23)s1	1	0	153*	0
COc1ccc(C(=O)/C=C/C(=O)N(CC(=O)NCCC(C)C)Cc2cccs2)c(O)c1	120*	1	-6	x
COc1ccc(S(=O)(=O)N2CCOCC2)cc1NC(=O)COC(=O)C1CC1C (stereo not drawn)	-7	1	-5	-1
CCOC(=O)c1c(C)[nH]c(C(=O)N(C)CC(=O)Nc2ccc(OC)cc2)c1C	-3	8	-4	1
O=C(N=Nc1c(O)[nH]c2ccc([N+](=O)[O-])cc12)c1cc(-c2ccccc2Cl)nc2ccccc12	1	4	-5	48*
COc1ccccc1NC(=S)NCc1ccc2c(c1)cc(C)n2C	1	9	-16	0
CCN(CC)c1ccc(C(=C2C=CC(=[N+](CC)CC)C=C2)c2ccc(N(CC)CC)cc2)cc1	82*	31	7	x
Cc1noc(C)c1CSCC(=O)N(C)CC(=O)Nc1ccc(Cl)c(Cl)c1	-7	0	-9	9.7*
CNC(CC(=O)c1ccc([N+](=O)[O-])cc1)C(Cl)(Cl)Cl (stereo not drawn)	91*	-7	-7	3
Cc1ccc(S(=O)(=O)NC2CCSC2=O)cc1C (stereo not drawn)	6	-3	2	-2
COc1ccc(S(N)(=O)=O)cc1C(=O)NNC(=O)CN(C)S(=O)(=O)c1ccc(Cl)cc1	-4	1	4	0
COc1ccc(-c2cc(C(=O)Nc3ccccc3O)c3ccccc3n2)cc1OC	-6	1	-12	-1
Cc1ccccc1NC(=S)NCc1ccc2c(c1)cc(C)n2C	52*	2	-6	1
CC(=O)Nc1cc2c(cc1NC(=O)Cn1nc(-c3ccc4c(c3)OCCO4)ccc1=O)OCCO2	4	0	-4	1
CCN1C(=O)CS/C1=N\S(=O)(=O)c1ccc(Cl)cc1	0	x	-3	1
Cn1cnnc1SCC(=O)n1c2ccccc2c2ccccc21	-11	1	-38	1
COc1cccc(C(=O)Nc2ccccc2OC(F)(F)F)c1	0	1	-1	3
Cc1ccc(O)c(Nc2c3ccccc3nc3ccccc23)c1	8	3	35*	0
c1ccc(Nc2nc(NCC3CCCO3)c3ccccc3n2)cc1 (stereo not drawn)	4	16	-9	0
CCOC(=O)CCS(=O)(=O)c1nc(-c2ccccc2)cc(C(F)(F)F)n1	60*	3	-21	9.7*
CC[C@]12c3[nH]c4ccc(Cl)cc4c3CCN1C(=O)[C@@H](CC(=O)NCCC1=CCCCC1)C[C@@H]2C(=O)N1CCN(C(=O)C2CC2)CC1	7	x	-15	x
Cc1cc(NC(=O)CCCN2C(=O)/C(=C/c3ccccc3Cl)SC2=S)no1	4	2	37*	1
SMILES	B2AR ag	Dyrk1A ADPGlo	dFosB activator	Bfl-1 A1 inh
COc1ccc(S(=O)(=O)N2CCN(C(=O)c3cc(-c4ccccc4OC)n[nH]3)CC2)cc1	2	-13	-15	0
O=c1ncn(-c2cccc(Cl)c2)c2ccccc12	-10	20	0	0
COc1ccccc1CC(=O)Nc1ccc(NC(=O)c2cccs2)cc1	-15	-2	17*	1
Cc1c(Cl)cccc1NC(=O)CSC(C)c1nc2ccccc2c(=O)[nH]1 (stereo not drawn)	2	-4	41*	1
Cc1cc(C)cc(NC(=O)C(c2ccccc2)N2CCCC2)c1 (stereo not drawn)	2	2	1	1
O=C(Nc1cccc(-n2cnnn2)c1)c1cnccc1Cl	2	x	-11	-1
COC(=O)[C@]1(C)N[C@H](CN(C)C(=O)Nc2ccc(Cl)cc2)[C@@H]2C(=O)N(C)C(=O)[C@@H]21	8	x	-3	1
CC(C)c1ccc2[nH]c(O)c(N=NC(=O)c3cccc(S(=O)(=O)Nc4cccc(Cl)c4)c3)c2c1	9	-6	4	u
O=C(N/N=C/c1ccc(O)cc1)c1cc(-c2ccccc2)nc2ccccc12	-9	-1	29*	-2
COc1ccc(C2c3ccc(O)cc3Oc3ncn(Cc4ccco4)c(=N)c32)cc1OC (stereo not drawn)	-3	-4	2	-1
Cc1ccc(S(=O)(=O)N(C)CC(=O)NCCCn2ccnc2)cc1	-1	-7	0	-2
CN(c1ccc(OCC(=O)NC2CCC(O)CC2)cc1)S(=O)(=O)c1ccc(Cl)cc1 (stereo not drawn)	0	0	1	15*
O=C1/C(=C\c2ccc(Cl)c(Cl)c2)CN(C(=O)CCN2CCOCC2)C/C1=C/c1ccc(Cl)c(Cl)c1	52*	0	13	x
CN(C)CCCNC(=O)C[C@H]1C[C@H](C(=O)N2CCOCC2)[C@@]2(CCC3CCCC3)c3[nH]c4cc(-c5ccco5)ccc4c3CCN2C1=O	63*	x	-17	x
CCOc1ccccc1OCCC(=O)N1CCN(S(=O)(=O)c2ccccc2[N+](=O)[O-])CC1	-2	-4	-15	21*
O=C1[C@@H]2Cc3c([nH]c4ccccc34)C(c3cccc(Br)c3)N2C(=O)CN1C1CCN(Cc2ccccc2)CC1 (stereo partly drawn)	38	-1	66*	0
COc1ccc(NC(=O)CCS(=O)(=O)c2ccc(Cl)cc2)cc1	2	4	-3	0
COc1ccc(C(=O)/C=C/C(=O)N(CC(=O)NC2CCCCC2)Cc2ccc(F)cc2)c(O)c1	123*	3	-15	x
O=C(NC1CCCCC1)C(c1ccc(O)c(O)c1)N(C(=O)Cn1nnc2ccccc21)c1cccc(O)c1 (stereo not drawn)	-6	3	32*	-2
COc1ccc(-n2ccnc(SCC(=O)NC3CCCC3)c2=O)cc1	6	9	-5	u
CCOc1cc(C=O)c(Br)cc1OC1CCCC1	44*	1	-1	-1
Cc1ccc(-n2nnnc2SCC(=O)Nc2ccc3c(c2)OCCO3)cc1C	9	5	-2	-1
O=C(COc1ccc(Br)cc1)Nc1ccc(NC(=O)c2ccccc2)cc1	-10	-6	25*	0
